# Measurements: PubChem BioAssay AID2174 (The Scripps Research Institute Molecular Screening Center, 2009)
# Hit rate of the full screen: of about 320,000 compounds, about 500 (0.16%) were called active. Shown is part of a subset that was picked to be rich in actives. Unmarked numbers belong to inactive results.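 Rule for the calls: active = inhibition above the mean of all tested compounds plus 3 SD, set per campaign (cut at about 14% in these data); inactive = the rest.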
# Target: Acyl-protein thioesterase 1 (Homo sapiens) (UniProt O75608)
# Sequence (O75608 whole entry, looked up): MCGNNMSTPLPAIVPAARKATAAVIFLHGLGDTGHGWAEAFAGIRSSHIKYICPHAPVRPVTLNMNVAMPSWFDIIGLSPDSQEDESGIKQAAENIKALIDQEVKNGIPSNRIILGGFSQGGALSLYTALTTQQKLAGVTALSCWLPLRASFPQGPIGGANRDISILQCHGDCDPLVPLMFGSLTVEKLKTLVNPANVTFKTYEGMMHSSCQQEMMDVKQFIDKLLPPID
# Assay: inhibition of human lysophospholipase 1 – biochemical, fluorescence polarization, FP-Rh probe ABPP, counter-screen for PME1 inhibitor project, primary screen (AID 2174);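 note: inhibitors block serine hydrolase probe labeling of LYPLA1 so polarization falls; 0% = enzyme with DMSO and 100% = wells lacking LYPLA1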
# Conditions: recombinant LYPLA1, FP-Rh probe fluorescence polarization; at 5.9 µM; stronger effect = higher value
row,SMILES,inhibition
1,Cc1ccc(C2=NN(C)c3nc4ccccc4n3C2)cc1,-2.83%
2,CC1=C[C@H]2Cc3cc(C)cc(C)c3S(=O)(=O)[C@@H]2C=C1,-3.78%
3,COc1cccc(-c2nc(CS(=O)CC(=O)NCc3ccc(F)cc3)c(C)o2)c1 (stereo not given),1.75%
4,COc1ccccc1-n1c(=S)[nH]c2c(sc(=S)n2-c2ccc(C)cc2C)c1=O,2.01%
5,O=C(N/N=C/c1ccsc1)c1cc(O)cc(O)c1,3.13%
6,O=C1CC(C(F)(F)C(F)(F)C(F)(F)C(F)(F)F)=Nc2ccccc2N1,0.46%
7,Cc1ccc(NC(=O)NNC(=O)c2sccc2-n2cccc2)cc1,-1.32%
8,Cc1c(Br)c([N+](=O)[O-])nn1CC(=O)N1CCN(Cc2ccccc2)CC1,1.03%
9,O=C(COc1ccccc1Cl)Nc1ccc(C(=O)c2ccc(C(=O)O)cc2)cc1,0.16%
10,Cc1cccc(N2CCN(C(=O)CCS(=O)(=O)c3ccc4c(c3)NC(=O)C(C)S4)CC2)c1C (stereo not given),2.02%
11,CCN(CC)S(=O)(=O)c1ccc(N2CCOCC2)c(NC(=O)c2ccc(=O)n(C)n2)c1,3.13%
12,C/C(Cn1nnc2ccccc21)=N\OC(=O)c1cc(F)c(F)cc1Cl,-3.21%
13,CC[N+](C)(CC)CCC[n+]1c(-c2ccccc2)c2cc(N)ccc2c2ccc(N)cc21,60.1% (active)
14,CCn1c(SCC(=O)NC2CC2)nnc1-c1ccccn1,-1.31%
15,O=C(COC(=O)CCOc1ccccc1)Nc1cc(S(=O)(=O)N2CCCCC2)ccc1Cl,-5.97%
16,CC(=O)N1C(C)c2ccccc2C(C)(C)CC12CCCCC2 (stereo not given),0.06%
17,CCOCCCNC(=O)c1cn(CC(C)C)c(=O)c2c1c1ccccc1n2C,0.47%
18,COc1ccc(/C=C/c2noc(-c3ccccc3OC(C)=O)n2)cc1,-1.21%
19,O=C(CSc1nc2ccccc2c(=O)n1-c1ccc(F)cc1)NC1CC1,0.87%
20,C=C(C)CSc1nc(N)c2c3c(sc2n1)CCC3,-2.73%
21,CCOC(=O)/C(=N\Nc1ccccc1Cl)N(C)C1CCS(=O)(=O)C1 (stereo not given),6.62%
22,CCc1noc(C)c1C(=O)N1CCN(S(=O)(=O)c2cccc(C(F)(F)F)c2)CC1,-4.37%
23,CC(=O)Nc1ccc(N2C(=O)C3C4CC(=O)C(c5ccccc54)C3C2=O)cc1 (stereo not given),1.72%

row,SMILES,inhibition
1,CCn1c(CC(=O)Nc2ccc(C)cc2)nnc1SCC(=O)Nc1nc(C)cs1,-2.24%
2,COc1ccc(CCNC(=O)c2ccc3c(c2)NC(=O)C(N2CCOCC2)S3)cc1OC (stereo not given),-0.92%
3,COc1cc(OC)cc(-c2c(-c3ccc(F)cc3)c3cc(-c4ccc5cc[nH]c5c4)ccc3n2C)c1,-1.29%
4,Cc1ccc(OCc2cc(C(=O)N(C)CCc3ccccc3)no2)cc1C,2.48%
5,Cn1cc(/C=C/C(=O)N2CCCC(C(=O)c3ccc(C(F)(F)F)cc3)C2)cn1 (stereo not given),-3.26%
6,COc1ccc(-c2nc(CS(=O)CC(=O)NCc3ccccn3)c(C)o2)cc1 (stereo not given),25% (active)
7,CCCCCCNCCn1cnc2c(N)ncnc21,-4.2%
8,CCNc1ccc(C(=O)OCC(=O)N2c3ccccc3NC(=O)C2(C)C)cc1[N+](=O)[O-],2.28%
9,COc1cccc(NC(=O)N2C3CCCC2CC(NC(C)=O)C3)c1 (stereo not given),-0.11%
10,O=C(CSc1nnc(-c2ccoc2)o1)N1CCOCC1,-2.17%
11,O=c1[nH][nH]c(C(F)(F)F)c1C=NCc1ccccc1Cl,1.78%
12,CCCCn1c(N)c(N(CCC(C)C)C(=O)CC2OC(=O)c3ccccc32)c(=O)[nH]c1=O (stereo not given),16.4% (active)
13,COC(=O)c1ccc(SCc2ccccc2)nc1,-1.56%
14,CCOC(=O)C1(CC2CCCCO2)CCN(Cc2nc(-c3cccs3)oc2C)CC1 (stereo not given),-3.08%
15,Nc1nc(SCC(=O)NNc2c(Cl)cc(Cl)cc2Cl)n[nH]1,2.34%
16,COc1cccc(/C=C/C(=O)OCC(=O)N2CCCc3ccccc32)c1,-0.36%
17,CCOC(=O)c1sc2nc(C)nc(Nc3ccc(OC)c(OC)c3)c2c1C,-0.83%
18,O=C1NC2(CCCCCC2)C(=O)N1CCS(=O)(=O)Oc1ccccc1,-0.42%
19,Cc1ccc(N(CC(=O)NC2CCCCC2)C(=O)CCCC(=O)Nc2ccccn2)c(C)c1,-5.08%
20,CN(CCOc1ccccc1)C(=O)c1cc(COc2c(F)cccc2F)on1,17.4% (active)
21,CCCCn1c(N)c(N(CC(C)C)C(=O)CN(C)S(=O)(=O)c2ccc(F)cc2)c(=O)[nH]c1=O,-3.12%
22,Cc1cccc(-n2c(SCC(N)=O)nc3c(c2=O)C2(CCCCC2)Cc2ccccc2-3)c1,-3.86%
23,COc1ccc(CNC(=O)C(=O)NCC2OCCN2C(=O)c2ccc(OC)cc2)cc1 (stereo not given),-3.36%

row,SMILES,inhibition
1,CC(C)S(=O)(=O)c1csc(NC(=O)Nc2ccc(Cl)cc2)c1Cl,-33.1%
2,COc1ccc(NS(=O)(=O)c2cccc(C(=O)NCCc3ccc(S(N)(=O)=O)cc3)c2)cc1,0.92%
3,CCOC(=O)c1c(/N=C/c2cc(C)ccc2O)sc2c1CCC2,-3.88%
4,CC(C)CC1(C(=O)NCc2ccccn2)C=CCN1C(=O)c1ccccc1 (stereo not given),0.98%
5,NS(=O)(=O)c1ccc(NC(=S)NNC(=O)c2cccs2)cc1,0.82%
6,COc1cccc(CNS(=O)(=O)c2csc(C(N)=O)c2)c1,-2.15%
7,COc1ccc(-c2nc(CS(=O)CC(=O)NCc3ccccc3)c(C)o2)cc1OC (stereo not given),-1.5%
8,COc1ccc2c(c1)[C@H]1[C@H](CO2)[C@H](c2ccccc2)[C@]2(C)C(=O)Nc3cc(F)c(F)cc3C(=O)N12,-14.6%
9,CCOc1ncccc1C(=O)OCC(=O)c1c[nH]c2ccccc12,-4.27%
10,COC(=O)[C@@H]1CC[C@H](C)[C@@H](c2ccc(C)cc2)N1C(=O)c1ccc(/C=N/O[C@H](C)c2cn([C@@H]3COC[C@H]3O)nn2)cc1,-1.13%
11,O=C(NCCCN1CCCCC1)C1CCCN(c2ncnc3c2nc2n3CCCCC2)C1 (stereo not given),4.5%
12,Cc1cccc(N2CCN(C(=O)CN(C)S(=O)(=O)c3ccc4c(c3)CCC(=O)N4)CC2)c1C,16.5% (active)
13,C=CCNC(=S)NNC(=O)c1cc(Cl)ccc1OC,1.08%
14,CCCCn1c(N)c(N(CCC(C)C)C(=O)c2ccc(COc3ccccc3)o2)c(=O)[nH]c1=O,2.38%
15,CCc1[nH]nc(C(=O)N2CCCC(CO)(Cc3ccc(F)cc3F)C2)c1C (stereo not given),-0.39%
16,O=C(NC1CC1)C1=C[C@H](c2c[nH]c3ccccc23)C[C@H](OCc2ccc(CO)cc2)O1,0.98%
17,CCOc1ccc(S(=O)(=O)N2CCCC(C(=O)N3CCC(C(N)=O)CC3)C2)cc1Cl (stereo not given),-0.84%
18,Cc1c(C(=O)NCCN2C(=O)S/C(=C\c3cccs3)C2=O)cccc1[N+](=O)[O-],-7.3%
19,CCCCc1nc2cc(C(=O)N3CCCCC3CCO)ccc2o1 (stereo not given),-0.28%
20,O=C(NCCCc1ccccc1)c1cc(COc2c(F)cccc2F)on1,-0.18%
21,CN(C)c1ccc(N/C=C/C(=O)C(F)(F)F)cc1,-5.36%
22,Cc1cccc(N2CCC(NCc3c(C(=O)N4CCCCC4)nc4c(C)cccn34)CC2)c1,0.61%
23,O=S(=O)(NCCCN1CCOCC1)c1ccc(F)c(Cl)c1,2.43%

row,SMILES,inhibition
1,O=C(CN1CCN(c2cccc(Cl)c2)CC1)Nc1ccc(S(=O)(=O)N2CCOCC2)cc1,18.1% (active)
2,Cc1ccsc1/C=C1\SC(N2CCOCC2)=NC1=O,-3.19%
3,COc1cccc(C(C(=O)NC2CCCC2)N(C(=O)c2ccco2)c2cccc(C(C)=O)c2)c1OC (stereo not given),0.23%
4,O=C(c1ccc(-c2ccccc2)cc1)C1CCCN(C(=O)c2cncs2)C1 (stereo not given),24% (active)
5,CCOc1ccc(S(=O)(=O)N2CCCCC2)cc1NC(=O)CN1CCCC1c1cccs1 (stereo not given),-2.05%
6,CCOc1ccc(N2CC(C(=O)NCCN3C(=O)S/C(=C\c4cccnc4)C3=O)CC2=O)cc1 (stereo not given),7.93%
7,Cn1nccc1C(=O)N1CCCC(C(=O)c2ccc(Oc3ccccc3)cc2)C1 (stereo not given),6.29%
8,Cn1c(=O)c2c(nc(N/N=C/c3cccs3)n2Cc2ccc(Br)cc2)n(C)c1=O,4.08%
9,O=C(CCCn1c(SCC(=O)c2ccccc2)nc2ccccc2c1=O)NCC1CCCO1 (stereo not given),2.13%
10,O=C(CN1CCCCCC1)Nc1ccc(S(=O)(=O)N2CCCCC2)cc1,1.21%
11,CCC(Cc1ccccc1)NC(=O)C1CCCCC1 (stereo not given),-0.48%
12,CCCCN(C(=O)/C=C/c1ccco1)c1c(N)n(CC(C)C)c(=O)[nH]c1=O,-1.43%
13,O=C(O)CSc1nccn1-c1cccc(Cl)c1,-1.21%
14,CCOC(=O)Cc1csc(NC(=O)CN(C)S(=O)(=O)c2ccc3c(c2)CCC(=O)N3)n1,-0.84%
15,O=C(CCCn1c(=O)c2sccc2n(CC(=O)NCC2CCCO2)c1=O)NCc1ccco1 (stereo not given),4.84%
16,CN1CCN(C(=O)N2c3ccccc3CCc3ccccc32)CC1,3.26%
17,CN1C(=O)c2ccccc2C(C(=O)NCCCN2CCCC2)C1c1c[nH]c2ccccc12 (stereo not given),3.18%
18,O=C(Nc1nnc(C2COc3ccccc3O2)o1)c1ccc(F)cc1 (stereo not given),-3.93%
19,COc1ccccc1N1CC(C(=O)NCCN2C(=O)S/C(=C\c3cccnc3)C2=O)CC1=O (stereo not given),-0.75%
20,Cc1ccc(N2CCN(C3=NC(=O)/C(=C\c4cccs4)S3)CC2)cc1,29% (active)
21,CCCCN1C(=O)/C(=C2/Sc3ccc(Cl)cc3N2CC)SC1=S,2.19%
